# Only some compounds are listed: those with a hit (about 14% of all), similar ones and a draw of the others.
# 4-MU autofl: compounds fluorescent in 4-MU spectral region. max dye-equivalent concentration, M. hit rate 11% among 59,000. compound autofluorescence, 340/450 nm, 4-MU equivalents; stronger effect = higher value; in the data active means max dye-equivalent concentration above about 10 nM; inconclusive means mostly about 1.1 nM to 9.6 nM
#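 Compounds in 100 mM Tris, pH 8.0, sat 15 min at room temperature before fluorescence was read at 340 nm excitation/450 nm emission; a per-plate six-point 4-MU standard curve converted signals to dye-equivalent concentration at each compound concentration.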
# A350 autofl: compounds fluorescent in Alexa 350 spectral region; max dye-equivalent concentration, M; hit rate 11% among 59,000; Compound autofluorescence, 340/450 nm, Alexa 350 dye-equivalents; stronger effect = higher value; in the data active means max dye-equivalent concentration above about 10 nM; inconclusive means mostly about 1.1 nM to 9.6 nM
# AID923: qHTS Assay for Allosteric/Competitive Inhibitors of Caspase-1: Spectroscopic Profiling in AFC Spectral Region; hit rate 1.1% among 75,000; AID 923, 2007; compound fluorescence, AFC spectral region (405/520 nm); Potency, µM (series often up to 57.5 µM), without a hit: at the highest dose fluorescence increase, most hits filed as activators; further: potency means the concentration at half of the fitted maximal effect; 0% is about no effect
#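 Titrations up to 57 uM read every 20 sec for 3 min (405/520 nm) with 50 nM caspase 1 and 5 uM Ac-WEHD-AFC, pH 7.5 HEPES buffer. Fluorescence-vs-time intercept gave baseline, scaled against on-plate AFC standard.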
# CRE-bla Fsk: modulators of forskolin-stimulated CRE signaling in CHO cells; Potency, µM (highest dose often 38.2 µM), for inactives: top-dose activity change, negative = inhibition, hits mostly activators; AID 662; CHO CRE-bla reporter (cAMP response element driving beta-lactamase), forskolin EC10, beta-lactamase ratio; hit rate 2.5% among 71,000; active means well fitted activation curve with a large enough effect in the signal ratio, with a control signal flat, not every such curve was filed as active; inconclusive means small, poorly fitted or top-dose-only effect, or effect the other way, or a change in a side signal; the % refers to the signal ratio; further: potency means the concentration at half of the fitted maximal effect; % of control where 0% means no effect
#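 Beta-lactamase reporter under a cAMP responsive element in CHO cells; compounds tested in titration series against EC10 NKH 477, 3 h at 37 °C. Read-out: CCF4 FRET ratio 460nm/530nm (excitation 405nm) giving %Activity, fitted to AC50.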
# HADH2 inhib: HADH2 (human) dehydrogenase inhibition | Q99714 | recombinant HADH2, NADH fluorescence, beta-hydroxybutyryl-CoA | Potency, µM (titrated, usually from 57.1 µM), for inactives: at the top dose activity change, negative = inhibition, most hits filed as inhibitors | hit rate 3.4% among 73,000; further: potency means the concentration at half of the fitted maximal effect; on the % scale 0 is the no-effect control and ±100 the full control effect; nearly all actives have a fitted effect of over 60% in size
# Target sequence (Q99714 whole entry, looked up, one chain of several): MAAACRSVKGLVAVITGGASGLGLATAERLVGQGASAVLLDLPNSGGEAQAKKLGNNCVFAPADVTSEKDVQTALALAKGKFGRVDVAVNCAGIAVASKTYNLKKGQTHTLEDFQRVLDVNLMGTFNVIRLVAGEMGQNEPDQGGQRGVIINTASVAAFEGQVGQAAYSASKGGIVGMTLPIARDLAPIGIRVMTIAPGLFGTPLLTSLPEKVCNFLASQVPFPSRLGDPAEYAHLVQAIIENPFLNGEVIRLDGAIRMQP
#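 Activity measured as NADH fluorescence gain (360/450 nm), taken as the change between first and last reads of a 4-min kinetic run. Conditions: pH 9.0 Tris buffer, 20 nM E. coli-expressed His-tagged enzyme, 1 mM NAD+, 90 uM beta-hydroxybutyryl-CoA; 15-min compound preincubation.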
# HSD17B inh: blocks hydroxysteroid 17-beta dehydrogenase activity | Q99714 | recombinant HSD17B10, NADH fluorescence kinetic | Potency, µM (doses to about 57.1 µM), for the others: top-dose activity change, negative = inhibition, actives largely listed as inhibitors | hit rate 7.6% among 75,000;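 further: the protocol describes HADH2 (HSD17B10) and not the HSD17B4 of the title; potency means the concentration at half of the fitted maximal effect; on the % scale 0 is the no-effect control and ±100 the full control effect; nearly all actives have a fitted effect of over 70% in size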
#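 Enzyme plus compound, 15 min room temperature; substrate mix added (NAD+ 1 mM, beta-hydroxybutyryl-CoA 90 uM final); plates read kinetically for NADH fluorescence. HADH2 was His-tagged, E. coli-derived, 20 nM.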
# CHO via 24h: cytotoxicity in CRE-bla CHO cells at 24 h. shares compounds with CRE-bla Fsk. AID 905. CRE-bla CHO viability, ATP luminescence, 24 h. activity, negative = viability loss, % at 46.1 µM. 120 tested, under 10 active
# CHO via 40h: reduces CRE-bla CHO cell viability after 40 hours. shares compounds with CRE-bla Fsk. CRE-bla CHO viability, ATP luminescence, 40 h. Potency, µM, for inactives: max response, actives largely listed as inhibitors. 120 tested, under 10 active. AID 906
# CREB luc CRC: confirmation of CRE signaling potentiators in HEK293 CREB reporter cells. shares compounds with CRE-bla Fsk. HEK293 CRE-luc2P, NKH477 EC10 potentiation, luminescence, 4 h. Potency, µM (doses to about 38.3 µM), for inactives: at the top dose activity, positive = activation, actives largely listed as activators. hit rate 80% among 120
# * hit, by the source's call; i = inactive; ? = inconclusive; / = not tested or not shown; ! = not confirmed by another sample; [ ] = remark or other dose. Unless noted, the call rests on the fitted dose curve; in most records, active means well fitted curve in the direction sought with a large enough effect; inconclusive means small, poorly fitted or top-dose-only effect, or another doubt; inactive means no such curve, though single readings can be large; an effect the other way counts as inactive or inconclusive.
SMILES,4-MU autofl,A350 autofl,AID923,CRE-bla Fsk,HADH2 inhib,HSD17B inh,CHO via 24h,CHO via 40h,CREB luc CRC
CN(C)c1[nH]c(=O)c(C#N)c2c1CCN2Cc1ccccc1,?,?,4%,?,?,?,/,/,/
O=C(Nc1cccc(F)c1)c1ccc2c(c1)OCO2,i,i,-2%,-1%,13%,15%,/,/,/
CCOc1ccc(C2c3c(oc4ccccc4c3=O)C(=O)N2c2ccc(C)cn2)cc1OC (centres undefined),/,/,1%,2µM*,-5%,0%,-9,-27%,10µM*
CCCCNc1c(C(=O)OCC)c(C)nc2c1cnn2CC,?,?,-2%,3.2µM*!,?,-8%,-21,?,0.79µM*
O=S(=O)(c1ccccc1)N1CCC2(CCN(C(c3ccccc3)c3ccccc3)CC2)CC1,i,i,3%,-7%,6%,1%,/,/,/
c1ccc(CCCNc2nnnc3ccccc23)cc1,i,i,5%[11.5 µM],7%[7.6 µM],7%[11.4 µM],7%[11.4 µM],/,/,/
O=C(O)CCC(=O)N1CCc2cc(S(=O)(=O)N3CC=C(c4ccccc4)CC3)ccc21,/,/,-3%,-15%,-5%,?,/,/,/
Cc1ccc(-c2nc3ccccc3c(=O)n2CCCN2CCOCC2)cc1,i,?,-1%,-2%,5%,-1%,/,/,/
CCc1nc2nc(C)cc(Nc3cccc(C(F)(F)F)c3)n2n1,i,i,0%,4µM*,-2%,-13%,-17,-28%,13µM*
COc1cc(NC(=O)c2cccc3c2C(=O)N(Cc2cccnc2)C3)cc(OC)c1OC,/,/,-2%,2µM*,17%,-2%,-15,?,0.79µM*
Cc1c(Cl)c(S(N)(=O)=O)cc2c1=NC=NS=2(=O)O,i,i,-3%[11.5 µM],15%[7.6 µM],-3%[11.4 µM],3%[11.4 µM],/,/,/
c1coc(Cn2c(SCc3nc4ccccc4[nH]3)nnc2-c2cccs2)c1,i,i,1%,-5%,1%,2%,/,/,/
C=Cc1cccc(NC(=O)COc2ccccc2)c1,i,i,-1%,-4%,10%,-6%,/,/,/
COc1ccc(OC)c(NC(=O)c2cn(C)c(=O)c3cc(OC)c(OC)cc23)c1,i,i,0%,0.79µM*,8%,3%,-2,-12%,4µM*
CC1C(NC(=O)/C(=N/OC(C)(C)C(=O)O)c2csc(N)n2)C(=O)N1S(=O)(=O)O (centres undefined),/,/,-4%,/,/,-2%,/,/,/
CCOC(=O)NC[C@H](Cc1ccc(OCCc2nc(-c3ccccc3)oc2C)cc1)N/C(C)=C\C(=O)c1ccc(C(F)(F)F)cc1,/,/,5%,/,18%,?,/,/,/
Cc1cc(N2CCN(S(=O)(=O)c3ccc4c(c3)OCCO4)CC2)n2ncnc2n1,i,i,-3%,5µM*,0%,1%,-7,-15%,13µM*
COc1ccc(/C(O)=C(\C#N)c2nc3ccccc3n2C)cc1OC,1.4e-08M*,?,1%,5µM*,2%,-11%,-9,-19%,4.5µM*
CC(=O)NCCNc1ncnc2ccc(-c3ccccc3C)cc12,i,i,11%,?,2%,?,/,/,/

# Assay outcomes (PubChem BioAssay)
